Assay results as given in PubChem BioAssay (NCATS).
Records with an inconclusive call do not appear. Activity calls are given as the source filed them. Calls come from the whole dose curve; as a rule, active = well fitted curve in the direction sought with a large enough effect; inconclusive = small, poorly fitted or top-dose-only effect, or another doubt; inactive = no such curve, though single readings can be large; an effect the other way counts as inactive or inconclusive.

Tests used:
[1] = Quantitative High-Throughput drug screen in 47 multiple myeloma cell lines against the NCATS MIPE library collection: FR4_PLB cell viability assay (AID 1918924; note: nearly all actives have a fitted effect of over 35% in size)
In short: (§1)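 Primary qHTS used for cherry-picking: cells at 500/well, library compounds for 48 h (37C, 5% CO2), luminescent ATP assay.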

[2] = Quantitative High-Throughput drug screen in 47 multiple myeloma cell lines against the NCATS MIPE library collection: Delta47_JCRB cell viability assay (AID 1918925; note: nearly all actives have a fitted effect of over 45% in size)
In short: (§2)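 qHTS of the MIPE 4.0 collection: 500 myeloma cells/well, 48 h drug exposure at 37C in 5% CO2, then CellTiter-Glo for 5 min at room temperature before luminescence reading.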

[3] = Quantitative High-Throughput drug screen in 47 multiple myeloma cell lines against the NCATS MIPE library collection: AMO1_DSMZ cell viability assay (AID 1918927; note: nearly all actives have a fitted effect of over 30% in size)
In short: as §2

[4] = Quantitative High-Throughput drug screen in 47 multiple myeloma cell lines against the NCATS MIPE library collection: Karpas620_DSMZ cell viability assay (AID 1918959); note: nearly all actives have a fitted effect of over 30% in size
In short: as §1

[5] = Quantitative High-Throughput drug screen in 47 multiple myeloma cell lines against the NCATS MIPE library collection: KMM1_JCRB cell viability assay (AID 1918960); note: nearly all actives have a fitted effect of over 30% in size
In short: (§3)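 Here, 48 h treatment with MIPE 4.0 agents at 37 °C preceded an ATP luminescence read. Plating density was 500 cells per well.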

[6] = Quantitative High-Throughput drug screen in 47 multiple myeloma cell lines against the NCATS MIPE library collection: JIM3_ECACC cell viability assay (AID 1918963; note: nearly all actives have a fitted effect of over 35% in size)
In short: as §1

[7] = Quantitative High-Throughput drug screen in 47 multiple myeloma cell lines against the NCATS MIPE library collection: H1112_PLB cell viability assay (AID 1918967; note: nearly all actives have a fitted effect of over 30% in size)
In short: as §2

[8] = Quantitative High-Throughput drug screen in 47 multiple myeloma cell lines against the NCATS MIPE library collection: Karpas25_ECACC cell viability assay (AID 1918968; note: nearly all actives have a fitted effect of over 35% in size)
In short: as §2

[9] = Quantitative High-Throughput drug screen in 47 multiple myeloma cell lines against the NCATS MIPE library collection: KMS27_JCRB cell viability assay (AID 1918970); details: KMS27 myeloma cells, CellTiter-Glo ATP viability, 48 h; viability (% of DMSO): at 45.8 µM (top of the series); note: nearly all actives have a fitted effect of over 30% in size
In short: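 CellTiter-Glo luminescence after 48 h drug exposure at 37 °C; 500 cells/well, 1536-well format, pin-tool compound addition; DMSO = 100%, media-only = 0% viability.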

[10] = Quantitative High-Throughput drug screen in 47 multiple myeloma cell lines against the NCATS MIPE library collection: KMS12BM_JCRB cell viability assay (AID 1918971); note: nearly all actives have a fitted effect of over 35% in size
In short: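 Approved and investigational drugs from MIPE 4.0 were added by pin tool to 500 cells per well. After 48 hours at 37C, ATP-based CellTiter-Glo luminescence indicated remaining viability.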

[11] = Quantitative High-Throughput drug screen in 47 multiple myeloma cell lines against the NCATS MIPE library collection: ARD_JJKsccE7 cell viability assay (AID 1918929)
In short: as §2

[12] = Quantitative High-Throughput drug screen in 47 multiple myeloma cell lines against the NCATS MIPE library collection: Karpas417_ECACC cell viability assay (AID 1918961); details: Karpas417 myeloma viability, CellTiter-Glo ATP luminescence, 48 h; viability (% of DMSO): at 45.8 µM (top of the series)
In short: (§4)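 We plated 500 myeloma cells per well, pinned in MIPE 4.0 compounds, and incubated for 48 hours at 37C. ATP was then quantified with CellTiter-Glo, with DMSO and media-only wells defining 100% and 0%.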

[13] = Quantitative High-Throughput drug screen in 47 multiple myeloma cell lines against the NCATS MIPE library collection: JIM1_ECACC cell viability assay (AID 1918964)
In short: as §2

[14] = Quantitative High-Throughput drug screen in 47 multiple myeloma cell lines against the NCATS MIPE library collection: INA6_PLB cell viability assay (AID 1918965; note: nearly all actives have a fitted effect of over 55% in size)
In short: as §4

[15] = Quantitative High-Throughput drug screen in 47 multiple myeloma cell lines against the NCATS MIPE library collection: KMS12PE_JCRB cell viability assay (AID 1918972); note: nearly all actives have a fitted effect of over 30% in size
In short: as §4

[16] = Quantitative High-Throughput drug screen in 47 multiple myeloma cell lines against the NCATS MIPE library collection: ARP1_JJKsccF8 cell viability assay (AID 1918928; note: nearly all actives have a fitted effect of over 40% in size)
In short: as §3

[17] = Quantitative High-Throughput drug screen in 47 multiple myeloma cell lines against the NCATS MIPE library collection: JJN3_DSMZ cell viability assay (AID 1918966; note: nearly all actives have a fitted effect of over 50% in size)
In short: as §2

[18] = Quantitative High-Throughput drug screen in 47 multiple myeloma cell lines against the NCATS MIPE library collection: KHM11_PLB cell viability assay (AID 1918962); note: nearly all actives have a fitted effect of over 35% in size
In short: as §1

[19] = Quantitative High-Throughput drug screen in 47 multiple myeloma cell lines against the NCATS MIPE library collection: KMS20_JCRB cell viability assay (AID 1918973); note: nearly all actives have a fitted effect of over 45% in size
In short: as §2

[20] = Quantitative High-Throughput drug screen in 47 multiple myeloma cell lines against the NCATS MIPE library collection: EJM_DSMZ cell viability assay (AID 1918926; note: nearly all actives have a fitted effect of over 30% in size)
In short: as §2

Measured: Potency
Potency is the fitted concentration of half-maximal effect.

CCN1CCN(c2ccc(Nc3cc(N(C)C(=O)Nc4c(Cl)c(OC)cc(OC)c4Cl)ncn3)cc2)CC1
inactive: [3] | [4] | [5] | [6] | [7] | [9]
active: [1] 18.7 µM | [2] 0.0093 µM | [8] 18.7 µM | [10] 16.6 µM

CNC(=O)[C@H](CC1=CN=C2C=CCC=C12)NC(=O)[C@@H](CC(=O)NO)CC(C)C
active: [2] 26.4 µM | [3] 0.0743 µM | [11] 0.118 µM | [4] 0.0743 µM | [5] 0.148 µM | [12] 0.0209 µM | [6] 26.4 µM | [13] 0.0833 µM | [14] 33.2 µM | [7] 14.8 µM | [8] 6.62 µM | [9] 0.0935 µM | [15] 0.105 µM
inactive: [1] | [10]

CN(CC=CC#CC(C)(C)C)Cc1cccc2ccccc12
inactive: [1] | [2] | [3] | [4] | [5] | [13] | [9] | [15]

CN(C)CCN(Cc1ccc(Cl)cc1)c1ccccn1
inactive: [1] | [16] | [11] | [4] | [5] | [6] | [17] | [9] | [10] | [15]
active: [2] 9.35 µM | [8] 11.8 µM

Cn1c(=O)c(-c2c(Cl)cccc2Cl)cc2cnc(Nc3cccc(C(=O)O)c3)nc21
active: [1] 5.26 µM | [3] 0.469 µM | [11] 0.469 µM | [4] 1.48 µM | [5] 0.209 µM | [12] 0.059 µM | [13] 0.0264 µM | [17] 4.18 µM | [9] 0.526 µM
inactive: [2] | [6] | [8]

CCNC(=O)CCCC=CC[C@@H]1[C@H](C=CC(O)CCc2ccccc2)[C@@H](O)C[C@@H]1O (stereo partly drawn)
active: [16] 10.5 µM | [10] 7.43 µM
not listed: [11] | [14] | [17] | [18] | [19] | [20]
inactive: all other assays above

Cn1cc(-c2ccc3nnc(Sc4ccc5ncccc5c4)n3n2)cn1
active: [2] 0.469 µM | [4] 1.18 µM | [15] 5.26 µM
inactive: [1] | [6] | [7] | [9]

CCCCC[C@H](O)C=C[C@H]1[C@H](O)CC(=O)[C@H]1CC=CCCCC(=O)O
inactive: [1] | [2] | [3] | [11] | [4] | [5] | [9] | [15]
active: [18] 5.9 µM | [6] 20.9 µM | [14] 18.7 µM | [8] 20.9 µM | [10] 20.9 µM

COc1ccc2nc3cc(Cl)ccc3c(Nc3cc(CN4CCCC4)c(O)c(CN4CCCC4)c3)c2n1
active: [1] 23.5 µM | [2] 16.6 µM | [16] 29.6 µM | [18] 20.9 µM | [14] 7.43 µM | [7] 18.7 µM | [8] 14.8 µM | [10] 11.8 µM

O=C1NC(=O)C(=Cc2ccc(-c3ccc(F)cc3O)o2)S1
active: [2] 0.418 µM | [3] 3.32 µM | [14] 7.43 µM | [7] 20.9 µM | [9] 2.09 µM | [10] 37.2 µM
inactive: [1] | [4] | [6] | [15]

CN1CCN(c2ncc(-c3cc(Cl)cc(Cl)c3Cl)c(N)n2)CC1
active: [2] 23.5 µM | [4] 20.9 µM | [13] 23.5 µM
inactive: [1] | [11] | [6] | [10]

O=C(O)CCNc1cc(N2CCc3ccccc3CC2)nc(-c2ccccn2)n1
active: [14] 16.6 µM | [8] 16.6 µM | [10] 0.0372 µM
inactive: [1] | [2] | [11] | [12] | [18] | [7] | [15]

CC[C@H](NC(=O)[C@H](C)NC)C(=O)N1C[C@@H](O)C[C@H]1Cc1c(-c2[nH]c3cc(F)ccc3c2C[C@H]2C[C@H](O)CN2C(=O)[C@H](CC)NC(=O)[C@H](C)NC)[nH]c2cc(F)ccc12
active: [2] 16.6 µM | [3] 4.69 µM | [11] 9.35 µM | [5] 14.8 µM | [6] 1.48 µM | [13] 2.09 µM | [14] 11.8 µM | [7] 11.8 µM | [8] 16.6 µM | [9] 0.935 µM | [15] 11.8 µM | [19] 4.69 µM
inactive: [1] | [18] | [17] | [10]

CC(C)CNc1ccnc(NCc2csc(-c3ccccc3)n2)n1
active: [1] 16.6 µM | [2] 2.35 µM | [3] 10.5 µM | [11] 5.9 µM | [4] 5.26 µM | [5] 7.43 µM | [12] 16.6 µM | [18] 9.35 µM | [6] 5.26 µM | [13] 11.8 µM | [14] 2.64 µM | [8] 0.935 µM | [9] 13.2 µM | [10] 16.6 µM | [15] 4.69 µM

Nc1ncnc2c1c(-c1cccc(OCc3ccccc3)c1)cn2C1CC(CN2CCC2)C1 (stereo not drawn)
active: [1] 16.6 µM | [2] 0.372 µM | [3] 14.8 µM | [4] 2.96 µM | [5] 0.372 µM | [18] 16.6 µM | [6] 0.332 µM | [13] 0.469 µM | [14] 20.9 µM | [17] 4.69 µM | [8] 1.18 µM | [9] 1.87 µM | [15] 16.6 µM | [19] 3.72 µM

C[C@@H](O[C@H]1OCCN(Cc2n[nH]c(=O)[nH]2)[C@@H]1c1ccc(F)cc1)c1cc(C(F)(F)F)cc(C(F)(F)F)c1
inactive: [11] | [9]
active: [1] 29.6 µM | [3] 5.9 µM | [16] 26.4 µM | [4] 7.43 µM | [6] 23.5 µM | [14] 20.9 µM | [10] 18.7 µM

CC(=O)Nc1cccc(-n2c(=O)n(C3CC3)c(=O)c3c(Nc4ccc(I)cc4F)n(C)c(=O)c(C)c32)c1
active: [1] 0.743 µM | [20] 0.0372 µM | [3] 1.18 µM | [4] 0.0296 µM | [5] 0.0935 µM | [12] 0.0662 µM | [18] 0.0059 µM | [6] 0.187 µM | [14] 0.0418 µM | [7] 0.0469 µM | [8] 1.66 µM | [19] 0.0118 µM
inactive: [16]

CN(C)N=Nc1nc[nH]c1C(N)=O
active: [11] 0.187 µM | [5] 0.935 µM | [14] 2.64 µM | [15] 0.166 µM
inactive: [1] | [20] | [3] | [6] | [7] | [8] | [10]

O=C1Nc2ccc(I)cc2C1=Cc1cc(Br)c(O)c(Br)c1
active: [3] 16.6 µM | [4] 14.8 µM | [14] 2.96 µM | [8] 14.8 µM | [9] 10.5 µM | [10] 16.6 µM
inactive: [1] | [20]

Cc1ccc(C2=Nc3ccc(Cl)cc3OC2)cc1
active: [1] 4.69 µM | [3] 1.18 µM | [5] 3.32 µM | [17] 5.26 µM | [8] 3.72 µM | [15] 4.18 µM
inactive: [20] | [4] | [6] | [7]

C=C1c2cccc(O)c2C(O)=C2C(=O)[C@@]3(O)C(O)=C(C(N)=O)C(=O)[C@@H](N(C)C)[C@@H]3[C@@H](O)[C@H]12
inactive: [3] | [4] | [5] | [18] | [9] | [15]
active: [1] 16.6 µM | [20] 9.35 µM | [16] 23.5 µM | [6] 16.6 µM | [8] 14.8 µM

CNC(=O)c1cc(Oc2ccc(NC(=O)Nc3ccc(Cl)c(C(F)(F)F)c3)c(F)c2)ccn1
active: [1] 23.5 µM | [3] 5.9 µM | [16] 23.5 µM | [11] 5.26 µM | [4] 10.5 µM | [5] 2.96 µM | [12] 4.69 µM | [18] 0.059 µM | [6] 3.32 µM | [13] 13.2 µM | [14] 5.9 µM | [17] 29.6 µM | [8] 2.64 µM | [9] 7.43 µM | [10] 18.7 µM | [15] 4.69 µM

c1ccc(CNc2nc(N3CCOc4ccccc43)nc3c2CCCC3)cc1
inactive: [1] | [20] | [4] | [17] | [7]
active: [3] 16.6 µM

O=C(O)c1ccc(O)c2ncc(N3CCOCC3)cc12
inactive: [1] | [20] | [18]
active: [3] 20.9 µM | [4] 18.7 µM | [6] 18.7 µM | [13] 20.9 µM | [8] 18.7 µM | [9] 23.5 µM | [15] 26.4 µM

Cn1c(=O)c(Oc2ccc(F)cc2F)cc2cnc(NC3CCOCC3)nc21
active: [11] 0.0074 µM | [10] 16.6 µM
inactive: [1] | [20] | [4] | [6] | [7] | [9]
